# Laboratory results from PubChem BioAssay (EPA / NIEHS).
# Activity calls are given as the source filed them. How the source made its calls: active means hit-call score of the fitted dose curve at least 0.9, where 1 is the maximum; inactive means score below 0.9.
# Assays:
# [1] = ATG_E_Box_CIS: Attagene CIS-FACTORIAL HepG2 Assay for human Enhancer Box (E-box) (AID 2282936); details: HepG2 E-box cis-reporter transcription, actives raise or lower the signal
# How it was run: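 Cells: HepG2 (human liver), transient MRTU transfection. Exposure 24 h. RNA → oligo(dT) RT → PCR → 6-FAM label → HpaI → CE. Activity fitted both directions relative to DMSO.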
# [2] = ATG_M_61_CIS: Attagene CIS-FACTORIAL HepG2 Assay for M61 Transcription Factor (Internal Marker) (AID 2282937); details: HepG2 Attagene CIS-FACTORIAL M61 internal marker reporter; actives raise or lower the signal
# How it was run: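 Transfect HepG2 with MRTUs; dose 24 h; isolate RNA; reverse-transcribe with DNase I treatment; PCR-amplify, FAM-label and cut with HpaI for 2 h at 37 C; resolve by CE. Bidirectional fitting against DMSO.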
# [3] = ATG_EGR_CIS: Attagene CIS-FACTORIAL HepG2 Assay for human Early Growth Response 1 (EGR1) (AID 2282938); details: HepG2 Attagene CIS-FACTORIAL EGR reporter mRNA; actives raise or lower the signal
# How it was run: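 After a 24 h treatment of transiently transfected HepG2 cells, total RNA was reverse-transcribed and reporter sequences PCR-amplified, labelled and run on capillary electrophoresis. Reporters sit under cis-regulatory promoters sensing endogenous factors.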
# [4] = ATG_ERE_CIS: Attagene CIS-FACTORIAL HepG2 Assay for Estrogen Response Element (ERE) (AID 2282940); details: HepG2 ERE cis-reporter, Attagene RNA transcript; actives raise or lower the signal
# How it was run: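 Measuring endogenous transcription factor output, the assay doses transfected HepG2 cells for 24 hours and quantifies reporter transcripts by fluorescent RT-PCR and capillary electrophoresis, with DMSO as baseline.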
# [5] = ATG_Ets_CIS: Attagene CIS-FACTORIAL HepG2 Assay for human Erythroblast Transformation Specific (ETS) (AID 2282941); details: HepG2 ETS cis-reporter transcription, actives raise or lower the signal
# How it was run: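 Steps: transfect HepG2 with multiple reporter units; treat compound 24 h; isolate RNA, DNase-treat, reverse-transcribe; PCR-amplify, label with 6-FAM, digest with HpaI; separate by capillary electrophoresis. Activity fitted both directions versus DMSO.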
# [6] = molecular target: Hepatocyte nuclear factor 3-beta (Homo sapiens) (UniProt Q9Y261); assay: ATG_FoxA2_CIS: Attagene CIS-FACTORIAL HepG2 Assay for human Forkhead box A2 (FOXA2) (AID 2282942); details: HepG2 cis-reporter transcription factor activity, 24 h; actives raise or lower the signal
# Chain of Hepatocyte nuclear factor 3-beta (Homo sapiens) (Q9Y261 whole entry, looked up): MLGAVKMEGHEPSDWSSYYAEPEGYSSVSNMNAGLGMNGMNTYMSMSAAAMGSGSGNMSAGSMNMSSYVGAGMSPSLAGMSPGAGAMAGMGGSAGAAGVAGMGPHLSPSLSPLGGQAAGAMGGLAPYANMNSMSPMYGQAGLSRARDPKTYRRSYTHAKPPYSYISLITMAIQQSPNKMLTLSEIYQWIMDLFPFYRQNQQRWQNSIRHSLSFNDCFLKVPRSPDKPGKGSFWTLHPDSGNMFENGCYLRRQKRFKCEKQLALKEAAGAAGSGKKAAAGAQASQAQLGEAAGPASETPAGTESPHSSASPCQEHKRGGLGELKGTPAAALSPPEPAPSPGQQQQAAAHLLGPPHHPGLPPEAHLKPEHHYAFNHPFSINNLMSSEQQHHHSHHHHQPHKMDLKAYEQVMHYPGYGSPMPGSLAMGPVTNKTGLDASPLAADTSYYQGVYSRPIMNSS
# How it was run: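 24 h dosing of HepG2 bearing cis-reporter constructs; mRNA readout by RT-PCR/CE fluorescence; bidirectional fit, DMSO baseline.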
# [7] = ATG_FoxO_CIS: Attagene CIS-FACTORIAL HepG2 Assay for human Forkhead box O (FoxO) (AID 2282943); details: HepG2 Attagene cis-reporter, FoxO element, mRNA; actives raise or lower the signal
# How it was run: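 Endogenous transcription factor activity read from multiplexed cis-promoter reporter transcripts in transiently transfected HepG2, 24 h after dosing. Reporter RNA measured via RT-PCR plus capillary electrophoresis of FAM-labeled products; gain or loss relative to DMSO.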
# [8] = ATG_GATA_CIS: Attagene CIS-FACTORIAL HepG2 Assay for human GATA Binding Protein (AID 2282944); details: HepG2 GATA cis-element reporter, Attagene multiplex mRNA; actives raise or lower the signal
# How it was run: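 Measures endogenous transcription factor-driven reporter mRNA in HepG2 cells transiently carrying cis-regulated constructs. 24 h dosing; RNA via oligo(dT) reverse transcription, PCR, HpaI digestion, capillary electrophoresis; fitted relative to DMSO.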
# [9] = ATG_GLI_CIS: Attagene CIS-FACTORIAL HepG2 Assay for human Zinc Finger Protein GLI1 (AID 2282945); details: HepG2, Attagene cis-factorial reporter mRNA, GLI element; actives raise or lower the signal
# How it was run: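 Bidirectional curve fits relative to DMSO, using reporter mRNA levels from RT-PCR plus capillary electrophoresis. Cells were HepG2 transiently carrying cis-regulated reporter constructs, harvested 24 h after dosing.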
# [10] = ATG_GRE_CIS: Attagene CIS-FACTORIAL HepG2 Assay for human Glucocorticoid Response Elements (GRE) (AID 2282947); details: HepG2 GRE cis-reporter, Attagene multiplex mRNA; actives raise or lower the signal
# How it was run: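 Transient MRTU transfection of human HepG2 liver cells; cis-regulated reporters report endogenous factors. 24 h dosing → RNA isolation → RT-PCR → 6-FAM primer extension → HpaI cut → CE fragment analysis. Bidirectional fit, DMSO negative control.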
# [11] = ATG_ISRE_CIS: Attagene CIS-FACTORIAL HepG2 Assay for human Interferon Regulatory Factor 1 (IRF1) binding to an Interferon-Stimulated Response Element (ISRE) (AID 2282948); details: HepG2 ISRE cis-reporter (Attagene), mRNA transcription readout; actives raise or lower the signal
# How it was run: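 Transfected HepG2 (multiple reporter transcription units, cis elements) dosed 24 h. RNA → oligo(dT) RT → PCR → 6-FAM primer extension → HpaI → CE. DMSO = negative control/baseline.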
# [12] = ATG_M_32_CIS: Attagene CIS-FACTORIAL HepG2 Assay for M32 Transcription Factor (Internal Marker) (AID 2282949); details: HepG2 Attagene cis-factorial M32 reporter, mRNA; actives raise or lower the signal;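 further: background control marker of the multiplexed CIS panel rather than a real target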
# How it was run: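 Fluorescent capillary electrophoresis peaks of HpaI-digested, FAM-labelled RT-PCR reporter products give the signal. Source: transiently transfected human liver HepG2 cells, 24 h after chemical dosing; bidirectional fitting against DMSO.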
# [13] = ATG_M_06_CIS: Attagene CIS-FACTORIAL HepG2 Assay for M06 Transcription Factor (Internal Marker) (AID 2282950); details: HepG2 Attagene CIS-FACTORIAL M06 internal marker reporter; actives raise or lower the signal
# How it was run: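 One of many multiplexed endpoints: HepG2 reporter mRNA after 24 h dosing, detected by RT-PCR and capillary electrophoresis fluorescence; gain or loss of signal analysed against DMSO.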
# [14] = molecular target: Hepatocyte nuclear factor 6 (Homo sapiens) (UniProt Q9UBC0); assay: ATG_HNF6_CIS: Attagene CIS-FACTORIAL HepG2 Assay for human Hepatocyte Nuclear Factor 6 (HNF6) (AID 2282952); details: HepG2 Attagene cis-factorial HNF6 reporter transcription; actives raise or lower the signal
# Chain of Hepatocyte nuclear factor 6 (Homo sapiens) (Q9UBC0 whole entry, looked up): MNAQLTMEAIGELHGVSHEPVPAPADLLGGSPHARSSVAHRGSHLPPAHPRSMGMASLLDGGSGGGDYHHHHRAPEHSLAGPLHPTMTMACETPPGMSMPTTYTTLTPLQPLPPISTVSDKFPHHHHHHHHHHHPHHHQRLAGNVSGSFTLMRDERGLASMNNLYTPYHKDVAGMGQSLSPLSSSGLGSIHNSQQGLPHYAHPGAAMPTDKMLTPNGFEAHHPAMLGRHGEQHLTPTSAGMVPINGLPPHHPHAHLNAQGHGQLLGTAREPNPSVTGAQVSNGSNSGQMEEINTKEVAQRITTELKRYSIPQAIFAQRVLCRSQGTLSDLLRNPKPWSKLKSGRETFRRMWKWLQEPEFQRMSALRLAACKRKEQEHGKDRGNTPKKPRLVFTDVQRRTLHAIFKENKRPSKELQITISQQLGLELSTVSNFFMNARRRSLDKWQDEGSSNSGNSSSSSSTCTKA
# How it was run: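 Transiently transfected HepG2 cells expressing cis-regulated reporter transcription units were exposed to chemical for 24 h in a 24-well format. Reporter transcript abundance was determined by fluorescence capillary electrophoresis.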
# [15] = molecular target: Heat shock factor protein 1 (Homo sapiens) (UniProt Q00613); assay: ATG_HSE_CIS: Attagene CIS-FACTORIAL HepG2 Assay for human Heat Shock Transcription Factor 1 (HSE) (AID 2282953); details: HepG2 HSE cis-reporter, Attagene RNA transcription; actives raise or lower the signal
# Chain of Heat shock factor protein 1 (Homo sapiens) (Q00613 whole entry, looked up): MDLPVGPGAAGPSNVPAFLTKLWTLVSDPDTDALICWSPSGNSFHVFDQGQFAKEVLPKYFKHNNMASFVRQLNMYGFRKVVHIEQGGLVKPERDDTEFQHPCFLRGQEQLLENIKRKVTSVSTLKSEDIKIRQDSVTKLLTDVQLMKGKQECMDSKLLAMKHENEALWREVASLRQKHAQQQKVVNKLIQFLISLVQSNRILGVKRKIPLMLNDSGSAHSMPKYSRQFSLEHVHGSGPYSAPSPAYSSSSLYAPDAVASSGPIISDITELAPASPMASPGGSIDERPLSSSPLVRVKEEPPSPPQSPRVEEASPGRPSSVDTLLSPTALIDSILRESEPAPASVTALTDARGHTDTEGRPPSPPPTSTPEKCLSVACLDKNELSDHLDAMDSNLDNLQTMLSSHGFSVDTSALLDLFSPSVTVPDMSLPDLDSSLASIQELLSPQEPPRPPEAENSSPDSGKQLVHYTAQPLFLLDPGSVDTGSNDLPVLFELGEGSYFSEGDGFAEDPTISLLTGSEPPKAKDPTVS
# How it was run: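 Using HepG2 with transfected cis-driven reporter constructs, compound effects on endogenous factor activity are scored as reporter mRNA change at 24 h. Detection: RT-PCR, HpaI digestion, capillary electrophoresis; bidirectional fitting to DMSO.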
# [16] = ATG_MRE_CIS: Attagene CIS-FACTORIAL HepG2 Assay for human Metal Responsive Element (MRE) (AID 2282954); details: HepG2 MRE cis-reporter transcription, Attagene multiplex; actives raise or lower the signal
# How it was run: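 Transient MRTU transfection of HepG2 (FuGene 6); 24 h dosing; total RNA → oligo(dT) RT, PCR, 6-FAM primer extension, HpaI cut, CE. Bidirectional fit vs DMSO.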
# [17] = ATG_PBREM_CIS: Attagene CIS-FACTORIAL HepG2 Assay for human Phenobarbital-responsive Enhancer Module (PBREM) (AID 2282955); details: HepG2 PBREM cis-reporter, Attagene multiplexed transcription; actives raise or lower the signal
# How it was run: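 Measures endogenous factor action on a phenobarbital-responsive enhancer module. HepG2 transiently carrying cis reporters, 24 h treatment, mRNA read-out by RT-PCR plus capillary electrophoresis.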
# [18] = molecular target: Hypoxia-inducible factor 1-alpha (Homo sapiens) (UniProt Q16665); assay: ATG_HIF1a_CIS: Attagene CIS-FACTORIAL HepG2 Assay for human Hypoxia Inducible Factor 1 (HIF1A) (AID 2282951); details: HepG2 Attagene cis-factorial HIF1a reporter transcription; actives raise or lower the signal
# Chain of Hypoxia-inducible factor 1-alpha (Homo sapiens) (Q16665 whole entry, looked up): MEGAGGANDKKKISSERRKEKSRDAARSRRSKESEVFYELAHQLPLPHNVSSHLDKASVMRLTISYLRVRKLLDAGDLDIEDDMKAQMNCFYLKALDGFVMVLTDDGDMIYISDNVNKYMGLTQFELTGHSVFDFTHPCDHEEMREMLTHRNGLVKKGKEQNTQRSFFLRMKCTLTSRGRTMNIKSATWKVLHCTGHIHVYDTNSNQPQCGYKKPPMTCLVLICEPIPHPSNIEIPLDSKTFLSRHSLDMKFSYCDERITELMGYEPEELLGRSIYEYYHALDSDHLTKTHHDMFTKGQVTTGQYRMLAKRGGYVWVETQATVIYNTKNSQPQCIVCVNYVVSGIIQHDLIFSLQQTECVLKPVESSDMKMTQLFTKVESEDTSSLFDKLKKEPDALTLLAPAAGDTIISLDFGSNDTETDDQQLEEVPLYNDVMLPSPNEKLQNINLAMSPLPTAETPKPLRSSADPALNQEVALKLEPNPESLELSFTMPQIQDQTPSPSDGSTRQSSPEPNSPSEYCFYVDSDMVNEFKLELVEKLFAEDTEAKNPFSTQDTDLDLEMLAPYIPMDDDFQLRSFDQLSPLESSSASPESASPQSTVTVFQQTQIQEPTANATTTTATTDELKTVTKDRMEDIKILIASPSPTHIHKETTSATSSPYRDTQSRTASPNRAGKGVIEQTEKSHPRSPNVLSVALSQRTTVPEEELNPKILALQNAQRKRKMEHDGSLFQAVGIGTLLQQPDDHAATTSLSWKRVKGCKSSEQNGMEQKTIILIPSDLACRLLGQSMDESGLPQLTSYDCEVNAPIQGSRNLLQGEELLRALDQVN
# How it was run: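 After 24 h chemical exposure of reporter-transfected HepG2 cells, reporter cDNA was PCR-amplified, labelled by 6-FAM primer extension (2 min 95 C, 20 s 68 C, 10 min 72 C), HpaI-cut (2 h, 37 C) and analysed by CE.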
# [19] = ATG_M_19_CIS: Attagene CIS-FACTORIAL HepG2 Assay for M19 Transcription Factor (Internal Marker) (AID 2282939); details: HepG2 Attagene CIS-FACTORIAL M19 internal marker reporter; actives raise or lower the signal
# How it was run: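 In this multiplexed cell assay, transiently transfected HepG2 reporter units report endogenous transcription-factor activity; after 24 hours of treatment, labelled reporter cDNA fragments are quantified by capillary electrophoresis and fitted bidirectionally against DMSO.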
# [20] = molecular target: Bile acid receptor (Homo sapiens) (UniProt Q96RI1); assay: ATG_IR1_CIS: Attagene CIS-FACTORIAL HepG2 Assay for human Nuclear Receptor Subfamily 1 Group H Member 4 (NR1H4), IR1 submotif (AID 2282946); details: IR1 reporter transcription, actives raise or lower the signal
# Chain of Bile acid receptor (Homo sapiens) (Q96RI1 whole entry, looked up, the tested form may be a part): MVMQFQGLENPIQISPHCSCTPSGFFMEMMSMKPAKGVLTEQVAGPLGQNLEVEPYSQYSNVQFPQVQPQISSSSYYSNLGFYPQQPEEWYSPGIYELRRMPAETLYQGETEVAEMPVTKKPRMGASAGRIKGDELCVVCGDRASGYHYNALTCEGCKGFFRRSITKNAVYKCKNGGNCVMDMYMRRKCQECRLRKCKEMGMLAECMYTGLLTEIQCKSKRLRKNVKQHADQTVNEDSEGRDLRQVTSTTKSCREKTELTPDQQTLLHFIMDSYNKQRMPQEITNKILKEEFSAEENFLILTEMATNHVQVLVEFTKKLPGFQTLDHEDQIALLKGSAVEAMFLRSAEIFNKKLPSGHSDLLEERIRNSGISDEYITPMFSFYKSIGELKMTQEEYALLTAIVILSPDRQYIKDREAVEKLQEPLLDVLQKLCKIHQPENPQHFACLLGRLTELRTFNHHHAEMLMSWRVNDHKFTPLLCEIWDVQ
# How it was run: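 Cells (human HepG2) carry transiently transfected cis-promoter reporter transcription units. Compounds are incubated 24 h, total RNA is reverse-transcribed and amplified, and labelled fragments are resolved by capillary electrophoresis. Curves use DMSO as baseline.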
structure (smiles),measurement,setting,value
O=C(O)c1ccccc1Nc1cccc(C(F)(F)F)c1,AC50,[1],89.2 µM (active)
same,outcome,[2],inactive
same,outcome,[3],inactive
same,outcome,[4],inactive
same,outcome,[5],inactive
same,outcome,[6],inactive
same,outcome,[7],inactive
same,outcome,[8],inactive
same,outcome,[9],inactive
same,outcome,[10],inactive
same,outcome,[11],inactive
same,outcome,[12],inactive
same,outcome,[13],inactive
same,outcome,[14],inactive
same,outcome,[15],inactive
same,AC50,[16],100 µM (active)
same,outcome,[17],inactive
C[Si](C)O[Si](C)(C)O[Si](C)(C)O[Si](C)C,outcome,[1],inactive
same,outcome,[2],inactive
same,outcome,[3],inactive
same,AC50,[4],46.2 µM (active)
same,outcome,[5],inactive
same,outcome,[6],inactive
same,outcome,[7],inactive
same,outcome,[8],inactive
same,outcome,[9],inactive
same,outcome,[10],inactive
same,outcome,[11],inactive
same,outcome,[18],inactive
same,outcome,[15],inactive
same,outcome,[16],inactive
CCCCCC(C)O (centres undefined),outcome,[1],inactive
same,outcome,[2],inactive
same,outcome,[3],inactive
same,outcome,[4],inactive
same,outcome,[5],inactive
same,outcome,[6],inactive
same,outcome,[7],inactive
same,outcome,[8],inactive
same,outcome,[9],inactive
same,outcome,[10],inactive
same,outcome,[12],inactive
same,outcome,[18],inactive
same,outcome,[14],inactive
same,outcome,[15],inactive
same,outcome,[16],inactive
same,outcome,[17],inactive
COc1ccc(-c2coc3cc(O)ccc3c2=O)cc1,outcome,[1],inactive
same,outcome,[2],inactive
same,outcome,[3],inactive
same,outcome,[19],inactive
same,AC50,[4],2.23 µM (active)
same,outcome,[6],inactive
same,outcome,[7],inactive
same,outcome,[8],inactive
same,outcome,[9],inactive
same,outcome,[10],inactive
same,outcome,[11],inactive
same,outcome,[12],inactive
same,outcome,[13],inactive
same,outcome,[18],inactive
same,outcome,[14],inactive
same,outcome,[16],inactive
CCCCCC/C=C/C=O,outcome,[1],inactive
same,outcome,[2],inactive
same,outcome,[3],inactive
same,outcome,[19],inactive
same,outcome,[6],inactive
same,outcome,[7],inactive
same,outcome,[8],inactive
same,outcome,[9],inactive
same,outcome,[10],inactive
same,outcome,[11],inactive
same,outcome,[12],inactive
same,outcome,[13],inactive
same,outcome,[18],inactive
same,outcome,[14],inactive
same,outcome,[17],inactive
Nc1cccc(C(F)(F)F)c1,outcome,[1],inactive
same,outcome,[2],inactive
same,outcome,[3],inactive
same,outcome,[4],inactive
same,outcome,[5],inactive
same,outcome,[6],inactive
same,outcome,[7],inactive
same,outcome,[8],inactive
same,outcome,[9],inactive
same,outcome,[20],inactive
same,outcome,[11],inactive
same,outcome,[12],inactive
same,outcome,[13],inactive
same,outcome,[18],inactive
same,outcome,[14],inactive
same,outcome,[15],inactive
same,outcome,[16],inactive
CCCCCCCCCCCCCCCC(=O)OCC,outcome,[1],inactive
same,outcome,[2],inactive
same,outcome,[3],inactive
same,outcome,[4],inactive
same,outcome,[5],inactive
same,outcome,[6],inactive
same,outcome,[7],inactive
same,outcome,[8],inactive
same,outcome,[9],inactive
same,outcome,[20],inactive
same,outcome,[10],inactive
same,outcome,[11],inactive
same,outcome,[12],inactive
same,outcome,[13],inactive
same,outcome,[18],inactive
same,outcome,[14],inactive
same,outcome,[15],inactive
same,outcome,[16],inactive
CC1(C)[C@H]2CC[C@]1(C)C(=O)C2,outcome,[1],inactive
same,outcome,[2],inactive
same,outcome,[3],inactive
same,outcome,[4],inactive
same,outcome,[5],inactive
same,outcome,[6],inactive
same,outcome,[7],inactive
same,outcome,[8],inactive
same,outcome,[9],inactive
same,outcome,[10],inactive
same,outcome,[12],inactive
same,outcome,[13],inactive
same,outcome,[18],inactive
same,outcome,[14],inactive
same,outcome,[15],inactive
same,outcome,[17],inactive
